# Yeast superoxide – lowers age-related superoxide in aged yeast cells. actives 0.18% (n = 330,000). S. cerevisiae aged cells, superoxide DHE fluorescence; active compounds read low. superoxide response (% of plate mean), % at 10 µM;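 active = superoxide response under a set limit, about three screen SD below normal, cut at about 65% in these data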;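 note: yeast aged for seven days with compound at 30 °C before DHE staining; 100% = average MFI of all compound-treated wells on the plate with controls excluded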
# APOBEC3A inh – inhibitors of human APOBEC3A DNA deaminase. P31941. inhibition, % at 20 µM. recombinant A3A, FAM/TAMRA ssDNA deamination fluorescence. actives 0.41% (n = 330,000);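 active = at least 40% inhibition at 20 µM here, with at most 30% in a related deaminase screen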;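 note: plate controls were A3A with DMSO for no effect and wells lacking A3A enzyme for full effect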
# Target sequence (P31941 whole entry, looked up): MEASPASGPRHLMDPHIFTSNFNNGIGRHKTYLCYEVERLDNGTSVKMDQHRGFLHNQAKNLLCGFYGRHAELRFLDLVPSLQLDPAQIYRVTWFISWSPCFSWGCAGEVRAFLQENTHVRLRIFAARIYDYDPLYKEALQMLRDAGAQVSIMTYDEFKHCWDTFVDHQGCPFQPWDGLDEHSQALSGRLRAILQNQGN
# APOBEC3G inh – blocks human APOBEC3G single-stranded DNA deamination; actives 0.28% (n = 330,000); inhibition, % at 20 µM; AID 493012; recombinant A3G, ssDNA deamination FAM/TAMRA fluorescence; Q9HC16;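 active = inhibition of at least 40% at 20 µM, with no more than 30% in the related APOBEC3A deaminase screen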;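 note: plate controls were DMSO wells with A3G for no effect and wells lacking A3G enzyme for full effect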
# ALR H2O2 inh – inhibitors of human sulfhydryl oxidase ALR. P55789. AID 485317. inhibition, % (test concentration not listed). purified ALR, DTT oxidation, H2O2 HRP-luminol luminescence. actives 3.8% (n = 290,000);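 active = mean replicate inhibition above about 79%, with every replicate also reaching it, limit read from the data; inconclusive = only one of the two criteria met; inactive = mean below limit and not every replicate reaching it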
# Target sequence (P55789 whole entry, looked up): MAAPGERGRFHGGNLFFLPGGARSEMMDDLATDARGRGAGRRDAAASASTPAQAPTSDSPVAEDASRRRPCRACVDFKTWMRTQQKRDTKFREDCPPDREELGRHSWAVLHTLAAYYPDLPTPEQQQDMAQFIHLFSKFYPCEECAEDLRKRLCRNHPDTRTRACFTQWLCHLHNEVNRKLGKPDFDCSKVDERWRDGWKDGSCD
# M18AAP inhibitor – PfM18AAP enzyme inhibition; inhibition, % at 7.35 µM; recombinant PfM18AAP, H-Glu-NHMec fluorogenic cleavage; actives 1.2% (n = 290,000);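 active = inhibition above the campaign mean inhibition over all tested compounds plus 3 SD, cut at about 28% in these data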;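 note: 0% = plate median of test compound wells and 100% = 2 mM ZnCl2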
# CendR NRP1 mod – alters CendR peptide binding to human NRP-1 | FAM-RPARPAR peptide binding to NRP-1, fluorescence polarization | inhibition, % at 25 µM | actives 0.85% (n = 360,000) | AID 602438;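 active = inhibition or corrected inhibition above about 18%, plus a signal ratio from 0.5 to 1.5, limit read from the data, passing the limit was not always enough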
# * hit, by the source's call; ? = inconclusive; nt = not tested or not shown. In the library only some 5.2% were active in any assay of this set; here they are far more common.
SMILES,Yeast superoxide,APOBEC3A inh,APOBEC3G inh,ALR H2O2 inh,M18AAP inhibitor,CendR NRP1 mod
CC(C)NC(=O)Nc1ccc2c(c1)C(=O)N([C@H](C)CO)C[C@H](C)[C@@H](CN(C)S(=O)(=O)c1cccs1)O2,100.4,-2.3,9.1,-0.6,nt,24.7*
Cc1cc(C)nc(SC2CC(=O)N(c3ccc(Br)cc3)C2=O)n1 (stereo not drawn),102.6,-3.1,-3.3,6.7,1.9,13.6
CCOC(=O)c1cc(C)n(CCc2ccccc2)c1C,102.1,-2.5,-1.5,22.6,-3.6,6.4
COC(=O)C1=C(C)NC(=O)NC1C1CC=CCC1 (stereo not drawn),88.9,1.3,-4.1,-0.1,8.8,-1.9
CCc1cc(C(=O)c2ccccc2OC)c(N)s1,124.7,-5.7,-5.1,93.2*,12.7,0.9
O=C(Cc1ccc([N+](=O)[O-])cc1)N1CCN=C1SCc1ccccc1,98.4,-1.6,-7.2,-3.6,-0.2,-4.3
O=C(c1ccc(CS(=O)(=O)c2ccc(Br)cc2)o1)N1CCN(C2CCCCC2)CC1,93.9,0.6,-2.0,-19.8,-9.7,-6.7
COc1cc(/C=N/N2C(C)CCCC2C)cc(Br)c1O (stereo not drawn),89.9,3.4,1.9,99.3*,8.1,0.0
Cc1ccc(S(=O)(=O)N2CCOCC2)cc1NC(=O)c1cc([N+](=O)[O-])ccc1N1CCOCC1,116.0,3.5,-12.3,-10.0,nt,15.3
Cc1noc(C)c1S(=O)(=O)N1CCC(C(=O)N2CCN(C(=O)c3ccco3)CC2)CC1,93.1,0.7,1.1,-1.4,-8.3,2.7
Cn1c(-c2ccc(F)cc2)cnc1NCc1ccccc1,94.6,4.7,12.1,69.2,0.3,-3.6
Cc1ccc(C(=O)N/C(=C/c2ccco2)C(=O)Nc2cccc(C(=O)O)c2)cc1,109.8,-0.6,-3.2,?,30.2*,nt
CSc1ccc(NC(=O)C2(C)CCN2C(=O)c2ccccc2CCc2ccccc2)cc1 (stereo not drawn),nt,nt,nt,nt,nt,41.5*
COc1ccc(N(C(=O)c2cccnc2)S(=O)(=O)c2ccc(F)cc2)cc1,92.2,-1.0,-6.0,1.5,-1.9,-9.9
Cc1ccc(-c2nc(CS(=O)CC(=O)NC3CCC(C)CC3)c(C)o2)cc1 (stereo not drawn),104.0,1.2,-7.9,98.7*,-10.3,-6.7
O=C(CC(Nc1ccccc1Cl)C(=O)O)c1ccccc1 (stereo not drawn),86.1,3.2,4.0,97.5*,-68.4,14.1
Cc1ccc2c(c1)NC(=O)c1cccnc1N2,101.7,-4.6,-6.8,98.4*,-72.4,6.1
O=C(CCCC(=O)OCC(=O)c1cccs1)Nc1ccc(F)cc1,101.7,-1.5,-4.2,nt,-0.5,-10.5
CN1CCN(C2CN(C3CCCCC3)S(=O)(=O)C2)CC1 (stereo not drawn),nt,nt,nt,nt,nt,12.3
COc1cc(C)nc(Oc2ccc(/C=N/O)cc2)n1,97.6,-2.4,-5.2,98.3*,-8.2,1.7
C=CCn1c(-c2cccnc2)n[nH]c1=S,89.5,-3.8,-5.2,33.0,17.9,0.9
Cc1sc2nc(CSC(C)C(=O)Nc3ccc(Cl)cn3)[nH]c(=O)c2c1C (stereo not drawn),137.7,-0.4,-5.7,8.9,nt,-34.6
OC(c1ccccc1)c1nc(-c2cccs2)cs1 (stereo not drawn),nt,nt,nt,nt,nt,-0.3
CCOC(=O)Cc1csc(N/N=C\c2ccc(N(C)C)cc2)n1,102.7,-5.6,-9.0,-3.9,38.4*,3.8
O=C(O)c1ccc(S(=O)(=O)N2CCCC2)cc1,103.4,-3.2,-7.0,4.3,1.5,11.3
SMILES,Yeast superoxide,APOBEC3A inh,APOBEC3G inh,ALR H2O2 inh,M18AAP inhibitor,CendR NRP1 mod
O=c1oc2cc(Br)ccc2n1CSC1=NCCS1,78.6,-4.1,-9.8,98.6*,0.3,5.4
O=C(NC1(C(F)(F)F)NC(=O)N(c2ccccc2)C1=O)c1cccs1 (stereo not drawn),102.0,-1.2,-8.6,7.6,-7.2,-0.1
Cc1cc(C)c(O)c(-c2cc(C(=O)Nc3c(C)n(C)n(-c4ccccc4)c3=O)[nH]n2)c1,113.2,6.2,2.1,98.6*,8.5,10.2
c1ccn2c(SCc3ccc4c(c3)OCO4)nnc2c1,144.8,-2.1,3.6,-16.4,-7.7,24.4*
O=C(NNC(=O)c1ccccc1O)c1ccc(Cl)c(S(=O)(=O)N2CCCCC2)c1,82.0,1.8,1.2,97.3*,nt,-1.3
CCOc1cc(NC(=S)NCCCN2CCOCC2)c(OCC)cc1NC(=O)c1cccs1,81.0,2.4,0.2,-5.6,7.1,23.5*
COc1ccccc1NS(=O)(=O)c1cc(NC(=O)c2cccs2)ccc1N1CCCCC1,92.3,-0.1,-6.8,-0.2,-11.6,5.2
O=C(CSCc1ccccc1)N1CCN(C(=O)c2ccco2)CC1,86.9,-1.8,-3.2,1.4,11.7,11.6
O=C(O)CCn1cc(/C=C/C(=O)c2ccc(Cl)cc2)c(-c2ccc(Br)cc2)n1,99.8,nt,nt,97.5*,7.4,-30.5
Cc1nn(-c2nnc(C)c(=O)[nH]2)c(C)c1SCC(=O)Nc1ccc(F)cc1,110.7,-1.8,-2.9,98.9*,26.2,-1.8
Cc1c(Cl)cccc1Nc1ncccc1C(=O)O,99.2,1.5,-0.7,-4.0,6.2,2.0
O=C(c1ccco1)N1CCN(C(=O)N2CCCC2)CC1,91.4,-1.7,-6.8,nt,0.1,8.5
CCn1cc(C(=O)C(F)(F)F)c2ccccc21,101.2,-3.5,-2.8,2.0,2.3,-2.8
COc1ccc(C(=O)C(CN2CCOCC2)c2ccccc2)cc1 (stereo not drawn),103.8,-0.7,-2.8,21.8,1.5,4.1
Cc1ccc2nc(-c3ccc(N)cc3)sc2c1,86.0,1.5,-3.2,-98.9,-0.5,-34.0
CN(C)CCn1c(NCc2ccc3c(c2)OCO3)nc2ccccc21,93.8,-6.1,-5.8,38.1,0.1,11.0
Cc1ccc(C(=O)Nc2ccc(C(=O)O)cc2)cc1S(=O)(=O)Nc1cccc([N+](=O)[O-])c1,106.5,-2.3,-4.5,4.3,-4.6,-11.5
OC(CNCc1ccccc1)Cn1ccc2ccccc21 (stereo not drawn),90.9,-2.2,-7.5,-8.3,2.7,3.2
Cc1ccccc1-c1nc2c(s1)CCc1onc(-c3cccc([N+](=O)[O-])c3)c1-2,100.8,-6.0,-9.5,-0.2,nt,1.7
O=c1/c(=C/c2ccc(O)cc2)sc2n1CCCN=2,97.4,-5.7,-7.8,98.5*,19.4,2.7
CC(C)CNC(=O)CC(=O)N/N=C/c1cccs1,107.2,6.4,-6.4,-4.8,-0.9,-10.6

# Assay outcomes as filed in PubChem BioAssay.
